A selection: hits, their analogues and other compounds. The true share with any hit is near 19%.
Cycloheximide cs: counter-screen hit for Shiga toxin inhibitors, cycloheximide; 300,000 compounds, 12% hits; AID 2314; max response, %; cell reporter, cycloheximide protein synthesis inhibition counterscreen; in the data active = max response mostly above about 13%, no sharp cut-off; inactive = mostly below about 14%; also: read at 38.3 µM for the half of the compounds with a filed dose; 0% is about no effect
Shiga toxin inh: inhibitors of Shiga toxin in Vero cells | Vero cells, Shiga toxin protein synthesis inhibition reporter | inhibition, % at 38.7 µM | 290,000 compounds, 9.2% hits; in the data active = inhibition mostly above about 28%, no sharp cut-off; inactive = mostly below about 43%; also: 0% is about no effect
Pf growth 96h: P. falciparum growth inhibition at 96 hour, primary screen for plastid delayed-death inhibitors | P. falciparum luciferase reporter growth, 96 h | Potency, µM (highest dose often 28.7 µM), inactives show top-dose activity change, negative = inhibition, hits mostly inhibitors | 320,000 compounds, 6.9% hits; also: potency is read from the fitted curve at half-maximal effect; % is scaled to controls: 0 for no effect and ±100 for the full control effect
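Two parasite generations (96 h, 37 C, 5% CO2) of compound exposure in infected erythrocytes (0.05% parasitemia, 2% hematocrit). Luciferase-reporter P. falciparum; decreased luminescence indicates inhibited growth, aimed at apicoplast-acting delayed death.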
Pf growth 48h: P. falciparum growth inhibition at 48 hours (one generation). Potency, µM (doses to about 28.7 µM), for the others: top-dose activity change, negative = inhibition, most hits filed as inhibitors. AID 504832. P. falciparum luciferase growth in erythrocytes, 48 h. 310,000 compounds, 5.9% hits; also: potency is read from the fitted curve at half-maximal effect; % is scaled to controls: 0 for no effect and ±100 for the full control effect
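Cell-based growth assay: transgenic P. falciparum expressing firefly luciferase, cultured in red cells within RPMI 1640 containing 0.5% w/v Albumax, 24 mM bicarbonate and gentamycin. A drop in luciferase activity indicates inhibition.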
AMA1-RON2 inh: AMA1-RON2 (P. falciparum) interaction inhibition | AID 720542 | Potency, µM (series often up to 58.2 µM), without a hit: top-dose activity change, negative = inhibition, most hits filed as inhibitors | AlphaScreen AMA1-biotinylated RON2 peptide binding | 360,000 compounds, 0.2% hits;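 also: potency is read from the fitted curve at half-maximal effect; 0% = vehicle wells and -100% = peptide control; nearly all actives have a fitted effect of over 45% in size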
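AMA1 (3D7) with his tag at 25 nM final met compounds first, then biotinylated RON2 peptide at 25 nM; detection used donor plus acceptor beads, 10 µg/mL apiece, read by AlphaScreen after 30 min at room temperature.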
SARS PLpro yeast: blocks SARS-CoV papain-like protease in a yeast assay. S. cerevisiae expressing SARS-CoV PLpro, growth rescue. Potency, µM (highest dose often 32.9 µM), without a hit: top-dose activity, positive = growth rescue, most hits filed as activators. 330,000 compounds, 0.19% hits. AID 485353; calls by dose curve; also: potency is read from the fitted curve at half-maximal effect; 0% is about no effect; nearly all actives have a fitted effect of over 55% in size
Active calls of the source: *; ? = inconclusive; / = not tested or not shown. Unless noted, calls follow the shape of the dose curve; as a rule, active = well fitted curve in the direction sought with a large enough effect; inconclusive = small, poorly fitted or top-dose-only effect, or another doubt; inactive = no such curve, though single readings can be large; an effect the other way counts as inactive or inconclusive.

SMILES | Cycloheximide cs | Shiga toxin inh | Pf growth 96h | Pf growth 48h | AMA1-RON2 inh | SARS PLpro yeast
Cc1cc(-c2nnc(SCC(=O)Nc3nc(-c4ccccc4)cs3)o2)no1 | -2.9 | 19.8 | 19.0% | -0.4% | 117.2% | 0.1%
COC(=O)Cc1ccc2sc(-c3ccccc3)nc2c1 | 61.8* | 72.8* | 5.3% | 32.3% | 9.0% | -33.3%
COc1ccc(-n2c(-c3ccc(Br)cc3)n[nH]c2=S)cc1 | -2.4 | / | -12.2% | -16.1% | 48.5% | -2.2%
N#Cc1ccc(C(=O)Nc2ccc([N+](=O)[O-])cc2)c(F)c1 | 7.8 | 52.0* | 23.5% | 35.4% | -8.8% | 0.3%
COc1cc(NC(=O)C2C3C=CC(C3)C2C(=O)O)ccc1NC(=O)c1ccccc1 (stereo not given) | 12.2 | 5.0 | -21.4% | 22.4% | -1.9% | 3.0%
Nc1ccc(S(=O)(=O)N2CCC(Cc3ccccc3)CC2)cc1 | -3.8 | -5.0 | 0.0% | / | -9.0% | 10.0%
Cc1ccc(-c2cnc(-c3ccccc3C(=O)O)o2)cc1 | 28.9* | 61.3* | 41.8% | 18.3% | -22.2% | 0.5%
COc1cc(/C=C(\C#N)c2nc(-c3cc4ccccc4oc3=O)cs2)ccc1O | -3.2 | 2.8 | ? | -15.9% | 4.5% | 4.3%
CCOC(=O)C1=C(C)NC(C)=C(C(=O)OCC)C1c1ccc(Br)o1 | -5.1 | -1.6 | 11.7µM* | ? | 8.1% | 18.1%
Cc1ccccc1N(C)S(=O)(=O)c1ccc2[nH]cc(C(=O)NCC3CCCO3)c(=O)c2c1 (stereo not given) | -2.8 | 4.8 | ? | ? | -6.3% | 0.2%
COc1ccc2nc(NC(=O)Nc3ccccc3)sc2c1 | 56.1* | 92.0* | ? | -10.3% | 1.6% | -19.4%

Source: PubChem
